Laboratory results as given in PubChem BioAssay AID493014 (National Center for Advancing Translational Sciences (NCATS), 2011).
Among all 340,000 compounds or so, about 170 (0.05%) were called active. Roughly 26% stayed inconclusive and do not appear here. The call rests on the fitted dose curve; in most records, active means well fitted inhibition curve with a large enough effect in the signal ratio, with a control signal flat (not every such curve was filed as active); inconclusive means small, poorly fitted or top-dose-only effect, or effect the other way, or a change in a side signal; inactive means flat fitted curve, though single readings scatter; the % refers to the signal ratio. What follows is part of a selection rich in actives, with near analogues and random picks from the rest.

Experiment: qHTS Assay to Find Inhibitors of Chronic Active B-Cell Receptor Signaling
Conditions: ABC-DLBCL IkBa-CBG/CBR reporter, luminescence ratio, 4 h; series mostly up to 46.1 µM; activity change, negative = inhibition: at the top concentration
Description: NIH Molecular Libraries Probe Production Network [MLPCN] NIH Chemical Genomics Center [NCGC] MLPCN Grant: 1 R03 DA031086-01A1 PI Name: Dr. R. Eric Davis NCGC Assay Overview: Diffuse large B-cell lymphoma (DLBCL) is the most common category of non-Hodgkin lymphoma, with ~20,000 new cases per year in the United States. DLBCL should be regarded as a collection of different neoplasms. Microarray gene expression analysis has defined two principal types of DLBCL, named for their similarity to normal B cell stages or activation states: a germinal center B-cell (GCB) type, and an activated B-cell (ABC) type. In ABC-DLBCL, a constitutive high-level activity of the NF-kappaB family of transcription factors has been observed (1) and NF-kappaB target genes are more highly expressed in ABC primary tumors than in GCB tumors. Functional studies have shown a constitutive high-level activity of the IkappaB (inhibitor of kappa-B) kinase (IKK) complex. […] Further analysis of DLBCL primary tumors for NF-kappaB target gene expression imply that although CARD11 is required for constitutive IKK activity in all ABC-DLBCL lines, mutations in CARD11 may be the root cause of IKK activation only in lines or tumors with such mutations. In other words, CARD11 mutations may explain NF-kappaB activation in only 10% of ABC-DLBCL cases. […] This process has been termed 'chronic active BCR signaling' (CABS). The goal of this screen is to find small-molecule inhibitors of the CABS pathway found in ABC-DLBCL lines using a cell-based assay that measures IkappaBalpa stability, which has already been extensively validated in the OCI-Ly3 line (PubChem AID:445; REF: 4). […] The assay uses green (CBG68) and red (CBR) emitting beetle luciferases [Chroma-GloTM developed by Promega Corp.] where the green luciferase is fused to IkappaBalpha and the red luciferase is present in its native state. Both luciferase genes are stably present in the TMD8 human ABC DLBCL cell line, but their expression is under the control of tetracycline-inducible promoters. Following the addition of doxycycline to induce expression of the luciferases, the green luminescence in control cultures rises only slowly because the CBG fusion partner IkappaBalpha is targeted by IKK activity for rapid degradation. In contrast, green luminescence rises rapidly in the presence of proteasome inhibitors or IKK inhibitors. The rise in red luminescence of CBR is not affected by proteasome or IKK inhibitors, and serves as normalization for cell number and nonspecific effects. Compounds were screened as a concentration-titration series that ranged from 46 uM to 3 nM.
NCGC Assay Protocol Summary: Cells were seeded in 1536-well plates at 5000 cells/4uL in IMDM medium containing 0.5% FBS, w/o phenol red, 1% penicillin/streptomycin. Then, 23 nL of compounds or DMSO were delivered to each well using a pin tool. One uL 20ng/ml doxycycline was then dispensed into white solid 1536-well plates and the plates were incubated at 37C/5% C02 in a cell incubator for 4 hrs. Then 4 uL luminescent substrate mix (in-house prepared: 150 mM Tris-Cl, pH 7.6, 3 mM MgCl2, 1% Triton X-100, 5 mM DTT, 0.2 mM CoA, 0.15 mM ATP, 5 mM D-luciferin, final concentrations) was added to each well. The plate was incubated at r.t. for 10-15 min. The plates were measured on a ViewLux plate reader for green luminescence (540/20 nm filter) and red luminescence (618/8 nm filter). The green and red luminescent signals were corrected for red and green luminescence filter overlap using previously determined filter calibration constants (determined using the procedure outlined in the Promega Technical Manual; REF 4). The %Activity was determined from the ratio of corrected green/red luminescent values. MG132 were used as control. […] Red luminescent %Activity was normalized to the difference between red luminesence in basal cells (0%Activity) and zero luminescence (-100% Activity). […]
Potency means the concentration at half of the fitted maximal effect.

Activity change, negative = inhibition, inactive:
O=C(COC(=O)COc1cccc(F)c1)NCC1CCCCC1 1.5%
O=C(NCc1ccccc1CN1CCCC1)C1CCN(S(=O)(=O)c2ccc(Cl)cc2)CC1 12.9%
Cc1cccc(NC(=O)c2ccc(S(=O)(=O)N(C)c3ccccc3)cc2)n1 2.05%
COc1ccc(NC(=O)CN2C(=O)COc3ccc(S(=O)(=O)N4CCOCC4)cc32)c(OC)c1 0.37%
Cc1ccc(CNC(=O)Cn2cnc3c(NCc4ccccc4)ncnc32)o1 -12.2%
COc1ccccc1N(C)S(=O)(=O)c1ccc(Cl)c(C(=O)Nc2ccncc2)c1 -16.4%
C[C@H]1COC(=O)[C@H](CC(=O)OC(C)(C)C)C/C=C\C[C@@H](CC(=O)N[C@H](CO)Cc2ccccc2)C(=O)N1 2.36%
Nc1cc(N)nc(SCC(=O)Nc2cccc(S(=O)(=O)N3CCCCC3)c2)n1 -9.58%
COc1ccc(S(=O)(=O)N2CCCCCC2)cc1NC(=O)Cc1ccc(OC)c(OC)c1 -14.2%
COC(=O)c1cc(C(=O)NC(C)C2CC3CCC2C3)cc([N+](=O)[O-])c1 (configuration not stated) 5.53%
O=C(CN(Cc1ccc(Br)cc1)S(=O)(=O)c1ccccc1)NCc1ccncc1 -1.57%
Cc1ccc(C)c(N2CCN(C(=O)CCc3nc(-c4cccc(C(F)(F)F)c4)no3)CC2)c1 -1.43%
Cc1cc(C)cc(OCC(=O)Nc2ccc(N3CCOCC3)cc2N2CCOCC2)c1 -5.71%
Cc1cc(Cl)c2oc(C(=O)N(C)C(C)c3ccccn3)c(C)c2c1 (configuration not stated) 0.284%
O=C(COC(=O)c1c(Cl)cccc1Cl)Nc1cccc(S(=O)(=O)NC2=NCCCCC2)c1 -10.1%
COc1ccccc1-c1sc2ccccc2c1C#CC1(O)CCCCC1 7%
COc1ccc(S(=O)(=O)N(C)C[C@H]2Oc3c(NC(=O)Nc4ccc5c(c4)OCO5)cccc3C(=O)N([C@H](C)CO)C[C@@H]2C)cc1 -0.56%
O=C(c1ccc(S(=O)(=O)NCc2ccco2)cc1)N1CCN(c2ccccc2)CC1 0.277%
COc1ccc(Cl)cc1NC(=O)CN(C)C(=O)c1cc2ccccc2cc1OC -10.4%
COc1cc(OC)cc(-c2c(-c3cccs3)c3cc(-c4ccc(OC)nc4)ccc3n2C)c1 3.8%
CCN1C(=O)[C@@H]2[C@@H](c3ccc(-c4ccccc4)cc3)N3CCCC[C@@]3(C(=O)OC)[C@@H]2C1=O -13.7%
CNS(=O)(=O)c1cccc(C(=O)OCCCC(=O)c2ccccc2)c1 -4.27%
Cn1c2cc(B(O)O)sc2c2cnn(Cc3ccccc3F)c(=O)c21 25.8%
CCCCCCSc1ccc([C@@H]2[C@@H]3C(=O)N(CC)C(=O)[C@@H]3[C@]3(C(=O)OC)CCCCN23)cc1OC 1.7%
COc1cc(OC)cc(C(=O)N[C@H](C(=O)NNC(=O)c2ccc(Br)cc2)C(C)C)c1 -0.119%
C#CCOCCOCCOCCNc1nc(N2CCN(C(=O)[C@H](CO)n3cc([C@@H](N)C(C)C)nn3)CC2)nc(N2CCN(C(=O)[C@H](CCC(=O)O)n3cc([C@@H](N)[C@H](C)CC)nn3)CC2)n1 -0.657%
CCN1C(=O)[C@@H]2[C@@H](c3ccc(-c4cccc(Cl)c4)cc3)N3CCC[C@@]3(C(=O)OC)[C@@H]2C1=O 0.439%
CC(C)n1ncc2c(C(=O)Nc3ccc(CC#N)cc3)cc(C3CC3)nc21 -0.329%
COc1ccc(C2CC(=O)Nc3cc(C)c(C)cc32)c(OC)c1OC (configuration not stated) -9.44%
CC(=O)c1c(C)[nH]c(C(=O)COC(=O)c2cccs2)c1C -2.67%
Cc1ccc(N2C(=O)N3[C@@H]4c5ccccc5OC[C@@H]4[C@@H](c4ccccc4)[C@@]3(C)C2=O)cc1 0.331%
CCCN(CC(=O)NC(=O)NC1CCCCC1)CC(=O)Nc1cc(Cl)ccc1Cl 0.641%
CCN(c1ccccc1)S(=O)(=O)c1ccc(C(=O)Nc2ccccc2OC)cc1 1.41%
CCOC(=O)C1CCN(C(=O)CN2C(=O)NC(C)(c3ccc4cc(OC)ccc4c3)C2=O)CC1 (configuration not stated) -1.79%
O=C(NCCC1CCCCN1S(=O)(=O)c1ccc(Cl)cc1)C(=O)NCc1ccco1 (configuration not stated) 10.6%
COc1ccc(CNC(=O)C[C@H]2C[C@H](C(=O)N3CCOCC3)[C@@]3(C)c4[nH]c5cc(CCC(=O)N(C)C)ccc5c4CCN3C2=O)cc1OC -3.2%
CC(C)(C)OC(=O)C[C@@H]1C/C=C\C[C@@H](CC(=O)N[C@H](CO)Cc2ccccc2)C(=O)NC[C@@H](c2ccccc2)OC1=O 1.85%
CCCCC/C=C/C1=CC(=O)C[C@H](c2ccc(Cl)cc2)C1 7.14%
COc1ccccc1N1CC(C(=O)Nc2nnc(SCC(=O)NC(C)C)s2)CC1=O (configuration not stated) 4.55%
CC(C)(C)OC(=O)C[C@@H]1C/C=C\C[C@@H](CC(=O)NCCO)C(=O)N[C@H](Cc2c[nH]c3ccccc23)COC1=O -1.8%
COC(=O)[C@H](Cc1ccccc1)NC(=O)Nc1ccc(OC)cc1 3.98%
CSCCC(NC(=O)c1ccccc1)C(=O)N1CCN(Cc2ccc(Cl)cc2)CC1 (configuration not stated) -5.22%
COC1=C(N2CCOCC2)C(=O)c2ccccc2C1=O 0.0293%
COc1cc(OC)cc(-c2c(-c3ccc(F)cc3)c3cc(-c4ccc5cc[nH]c5c4)ccc3n2C)c1 8.48%
CC1CCC(CN2CCN=C2N(C)C)CC1 (configuration not stated) -3.3%
CCOCc1c(C(=O)N2CCN(Cc3ccc(Br)s3)CC2)oc2ccccc12 -2.34%
Cc1ccc(NC(=O)CCC(=O)N2CCC(c3ccccc3)=N2)cc1S(=O)(=O)N1CCCCC1 6.15%
CN(C)C(=O)CCc1ccc2c3c([nH]c2c1)[C@]1(CCC2CCCC2)[C@@H](C(=O)N2CCOCC2)C[C@H](CC(=O)NCc2ccco2)C(=O)N1CC3 -1.11%
Cc1ccc(NC(=O)CN(C)C(=O)c2cccc(S(=O)(=O)N3CCCC3)c2)cc1 4.91%
CN(c1ccccc1)S(=O)(=O)c1cc(C(=O)N2CCN(c3ncccn3)CC2)ccc1Cl 3.2%
Cn1c(CC(=O)NNC(=O)c2ccccc2F)nc2ccccc21 -10.5%
COc1ccc(-c2c(-c3cc(OC)cc(OC)c3)n(C)c3ccc(-c4ccn[nH]4)cc23)cc1 -0.87%
CN[C@H](C(=O)NC[C@H]1O[C@@H](n2cnc3c(N)ncnc32)[C@H](O)[C@@H]1O)[C@@H](C)OCc1ccccc1 6.59%
Cc1ccc(NC(=O)c2ccc(Cl)nc2)cc1S(=O)(=O)N1CCOCC1 3.9%
CC1CCN(c2ccc(-c3ccc(NC(=O)c4ccco4)cc3)nn2)CC1 9.68%
O=C1Nc2ccccc2/C1=C/c1ccnc2ccccc12 -9.05%
CCN(CC)S(=O)(=O)c1ccc(N2CCN(C)CC2)c(NC(=O)Nc2ccccc2F)c1 4.9%
CN(CC(=O)NC1CCN(Cc2ccccc2)CC1)S(=O)(=O)c1ccc(Cl)s1 3.04%
COc1ccc(/C=N/Nc2cc(N3CCOCC3)nc(C)n2)c(OC)c1 -11.7%
COC(=O)c1ccc(/C=C/c2c(-c3ccc(OC)cc3)sc3ccccc23)cc1 -0.0266%
CC(C)(C)OC(=O)C[C@@H]1C/C=C\C[C@@H](CC(=O)N[C@@H](CO)Cc2ccccc2)C(=O)N2CCC[C@H]2COC1=O -1.12%
COc1ccc(-c2csc3ncnc(N4CCN(S(=O)(=O)c5cccc(F)c5)CC4)c23)cc1 -14.3%
CN(CC(=O)Nc1ccc(Cl)c(C(F)(F)F)c1)C(=O)CCC(=O)c1ccccc1 -4.03%
N#Cc1cccc(NC(=O)C2CCCN(C(=O)c3ccc(Cl)cc3)C2)c1 (configuration not stated) -7.04%
CCN(CC)S(=O)(=O)c1ccc(CNC(=O)CN2C(=O)NC3(CCc4ccccc43)C2=O)cc1 (configuration not stated) -2.21%
O=C(CNC(=O)c1ccco1)NNC(=O)c1ccc(Br)cc1 5.31%
O=C(Nc1cc(S(=O)(=O)Nc2ccc(Cl)cc2)ccc1O)c1ccc(F)cc1F 0.136%
CN1C(=O)[C@H]2[C@@H](/C=C/c3ccccc3)N3C(=O)CN(Cc4ccc(-c5ccccc5)cc4)C(=O)[C@@]3(C)[C@H]2C1=O 1.78%
COc1cc(C(=O)NCc2ccncc2)cc(Br)c1OCc1ccccc1 5.05%
COc1cccc(N2CCN(CC(=O)Nc3ccnn3C3CCCC3)CC2)c1 -0.74%
CSCc1nnc(NC(=O)c2ccc(S(=O)(=O)N3CCCCC3C)cc2)o1 (configuration not stated) 3.95%
COc1ccc(C(CNC(=O)c2ccc(NS(=O)(=O)c3ccc(F)c(C)c3)cc2)N(C)C)cc1 (configuration not stated) -5.47%
COc1ccccc1CNC(=O)c1ccc(Cl)c(S(=O)(=O)N2CCCC2)c1 1.79%
COc1ccc(-c2noc(CCC(=O)N3CCN(c4cccc(C)c4)CC3)n2)cc1 -0.0829%
CC(C)c1ccc(S(=O)(=O)N2CCN(C(C)C(=O)NC3CCCC3)CC2)cc1 (configuration not stated) 3.72%
Cc1ccc(-n2ncc(C(=O)NC3CC3)c2C2CCN(C(=O)OC(C)(C)C)CC2)c(C)c1 5.88%
COc1cc2c(cc1OC)C(c1ccc(C)o1)CC(=O)N2 (configuration not stated) -6.34%
O=C(NC1CCCCCC1)C1CCN(C(=O)c2ccc(Cl)cc2)CC1 1.11%
CCN(CC)c1ccc(S(=O)(=O)N2CCCCC2)cc1NC(=O)C1=COCCO1 19.3%
COc1ccc(-c2sc3ccccc3c2-c2ccc(OCCN3CCOCC3)cc2)cc1 3.76%
COc1ccc(N2CCN(C(=O)COC(=O)c3cccc(S(=O)(=O)Nc4ccccc4OC)c3)CC2)cc1 -0.343%
CCN1C(=O)[C@@H]2[C@@H](c3ccc(-c4ccc(OC)cc4)c(OC)c3)N3CCC[C@@]3(C(=O)OC)[C@@H]2C1=O 0.451%
CC(C)(C)OC(=O)C[C@@H]1C/C=C\C[C@@H](CC(=O)N[C@H](CO)Cc2ccccc2)C(=O)NCCOC1=O -1.38%
Cc1onc(-c2c(F)cccc2Cl)c1C(=O)OCC(=O)N1C(C)CCCC1C (configuration not stated) 3.11%
COc1ccc(S(=O)(=O)N2CCCCCC2)cc1C(=O)N(C)Cc1cccc(OC)c1OC 2.39%

Potency, active:
CCOC(=O)N1CCN(C(=O)c2ccccc2N(Cc2ccccc2)S(=O)(=O)c2ccc(OC)cc2)CC1 15.8 µM
CCCOc1ccccc1C1CC(=O)Nc2cc3c(cc21)OCO3 (configuration not stated) 23.1 µM
